In PubChem BioAssay AID2451 (National Center for Advancing Translational Sciences (NCATS), 2010):
The campaign covered roughly 290,000 compounds. About 2,100 (0.72%) were called active. Inconclusive results (about 4%) are left out. The call rests on the fitted dose curve; in most records, active means well fitted inhibition curve with a large enough effect; inconclusive means small, poorly fitted or top-dose-only effect, or effect the other way; inactive means flat fitted curve, though single readings scatter. The list comes from a sample in which actives are over-represented; it also holds similar structures and randomly drawn compounds.

Target: Fructose-bisphosphate aldolase (Giardia intestinalis (strain ATCC 50803 / WB clone C6)) (UniProt A8B2U2)
Sequence (A8B2U2 whole entry, looked up): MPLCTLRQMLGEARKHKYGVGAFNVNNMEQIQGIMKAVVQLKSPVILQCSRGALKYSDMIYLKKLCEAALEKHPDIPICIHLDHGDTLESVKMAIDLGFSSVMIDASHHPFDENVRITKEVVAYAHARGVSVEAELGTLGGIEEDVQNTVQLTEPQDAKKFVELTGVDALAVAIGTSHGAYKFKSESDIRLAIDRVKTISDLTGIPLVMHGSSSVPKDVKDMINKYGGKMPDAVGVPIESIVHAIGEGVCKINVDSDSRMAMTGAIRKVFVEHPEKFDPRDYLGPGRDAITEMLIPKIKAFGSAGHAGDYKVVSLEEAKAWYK
Assay: qHTS Assay for Inhibitors of Fructose-1,6-bisphosphate Aldolase from Giardia Lamblia; further: nearly all actives have a fitted effect of over 55% in size
Conditions: purified Giardia FBPA; series mostly up to 59.6 µM; activity, negative = inhibition: at the top concentration
Procedure, shortened: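 40 nM FBPA preincubated 10 min at RT with compound (up to 57.5 uM final), then substrate plus GAPDH/TPI/NAD/arsenate coupling and diaphorase/resazurin added. Fluorescence read after 20 min at RT, 525/598 nm.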
On the % scale 0 is the no-effect control and ±100 the full control effect; potency means the concentration at half of the fitted maximal effect.

Row | SMILES | activity, negative = inhibition | Potency
1 | CCCCC(CC)CNCc1cccn1CCN1CCOCC1 (stereo not given) | -22.5% (inactive) | 
2 | O=C(CN1C(=O)COc2ccccc21)Nc1ccc(F)cc1 |  | 5.61 µM (active)
3 | Cc1cnc(NC(=O)c2ccc(Cl)nc2)s1 | -13.5% (inactive) | 
4 | O=C(c1ccccc1)N1N=C(c2ccccc2O)CC1c1ccc(Br)cc1 (stereo not given) | -3.32% (inactive) | 
5 | Cc1cc(NC(=O)CCN2CCN(Cc3ccccc3)CC2)ccc1Br | -20.8% (inactive) | 
6 | O=C(NCc1ccccn1)c1ccc2nc(-c3ccco3)c(-c3ccco3)nc2c1 |  | 2.81 µM (active)
7 | CCN1C(=S)N[C@@H](c2cccc(C(F)(F)F)c2)C(C(=O)OC)=C1C | -1.9% (inactive) | 
8 | COc1cc2ccccc2cc1C(=O)Nc1nc(C)c(C(C)=O)s1 | 0.847% (inactive) | 
9 | CCc1nc(NCCO)c(C#N)c2c1CCCC2 | 4.66% (inactive) | 
10 | COc1ccccc1C(=O)CSc1cccc[n+]1[O-] | 2% (inactive) | 
11 | O=C(CN1C(=O)c2ccccc2C1=O)NCc1ccc(C(=O)O)cc1 | 5.32% (inactive) | 
12 | Cc1cnc(NC(=O)c2ccccn2)s1 |  | 7.92 µM (active)
13 | O=[N+]([O-])c1ccc2c(c1)Nc1nc3ccccc3nc1N2 | 18.9% (inactive) | 
14 | COc1cccc(C(=O)Nc2nnc(S(=O)(=O)N3CCCCC3)s2)c1 |  | 17.8 µM (active)
15 | O=C(CN1CCN(c2ccccc2)CC1)Nc1ccc(F)cc1 | 13.9% (inactive) | 
16 | COCCN(C(=S)Nc1ccccc1OC)C1CCN(C(C)C)CC1 |  | 15.8 µM (active)
17 | CSc1ccccc1NC(=O)c1cc(Cl)sc1Cl | -3.44% (inactive) | 
18 | Cc1ccccc1NC(=O)C1CCCN(C(=O)NCc2ccccc2)C1 (stereo not given) | 7.76% (inactive) | 
19 | CN(C)c1ccc(NC(=O)CSc2n[nH]c(-c3ccco3)n2)cc1 | -5.76% (inactive) | 
20 | Cc1cccc(C(=O)NCCCN2CCCC2=O)c1 | 0.332% (inactive) | 
21 | CC1CCCN(S(=O)(=O)c2ccc(C(=O)Nc3nnc(-c4ccncc4)o3)cc2)C1 (stereo not given) |  | 7.06 µM (active)
22 | CCOC(=O)c1cc2cc3ccccc3cc2oc1=O | 7.13% (inactive) | 
23 | CC(=O)N1CCC(C(=O)OCc2ccc(Cl)cc2)(c2ccccc2)CC1 | -0.423% (inactive) | 
24 | CCN(CC)c1ccc(/C=N/Nc2nc(C)cc(=O)[nH]2)cc1 | -1.27% (inactive) | 

Row | SMILES | activity, negative = inhibition | Potency
25 | CCN(CC)c1ccc(/C=N/Nc2nc(C)cc(C)n2)c(O)c1 | -25.3% (inactive) | 
26 | Cn1c(=O)[nH]c(=O)c2c1[nH]c(=S)n2Cc1ccccc1 |  | 8.91 µM (active)
27 | c1ccc(-c2ccc(OCCN3CCOCC3)cc2)cc1 | -28.9% (inactive) | 
28 | Cc1cc(S(=O)(=O)c2cc3ccc(O)c(C)c3oc2=O)ccc1F | 9.55% (inactive) | 
29 | CC(C)(C)c1ccc(C(=O)N2CCN(CCNC(=O)C(=O)Nc3ccc(F)cc3)CC2)cc1 | -8.9% (inactive) | 
30 | COc1ccc(C(=O)NC(C)CCc2ccccc2)c(OC)c1 (stereo not given) | -2.8% (inactive) | 
31 | CCOCCOC(=O)C(C)Oc1ccc(Oc2ncc(C(F)(F)F)cc2Cl)cc1 (stereo not given) | -9.6% (inactive) | 
32 | O=C(COc1cccc(Cl)c1)NCc1ccccc1 | 15% (inactive) | 
33 | Cc1cc(C)nc(N/N=C/c2ccc([N+](=O)[O-])o2)n1 |  | 28.2 µM (active)
34 | O=C(NCc1ccccn1)c1cc(Br)ccc1Cl | 3.28% (inactive) | 
35 | COc1ccc(N=Nc2c(-c3ccc(OC)cc3)[nH]oc2=O)cc1 |  | 12.6 µM (active)
36 | CCOc1ccccc1NC(=O)C1CCCN(S(=O)(=O)c2ccccc2)C1 (stereo not given) | -3.85% (inactive) | 
37 | CCCCc1cc(=O)oc2c(C)c(OCC(=O)N3CCC(C(N)=O)CC3)ccc12 | 10.7% (inactive) | 
38 | O=[N+]([O-])c1ccc(Sc2n[nH]c(-c3ccco3)n2)nc1 | -26.1% (inactive) | 
39 | C=CCNC(=S)NNC(=O)c1cc(Cl)ccc1OC | 0.21% (inactive) | 
40 | O=C(c1cc(COc2ccc(F)cc2F)on1)N1CCOCC1 | -1.6% (inactive) | 
41 | N#CC1=C(N)Oc2n[nH]c(CSc3ccccc3)c2C12C(=O)Nc1ccccc12 (stereo not given) | -8.13% (inactive) | 
42 | Cc1nnc(N/N=C/c2ccccn2)[nH]c1=O |  | 1.99 µM (active)
43 | O=C(O)Cn1c(Cc2ccccc2)nc2ccccc21 |  | 28.2 µM (active)
44 | O=C(O)CCCn1cc(NC(=O)COc2cccc(Cl)c2)cn1 | -8.97% (inactive) | 
45 | COc1cccc(N(CC(=O)NCc2ccccc2)C(=O)CCC(=O)Nc2nccs2)c1 | -1.2% (inactive) | 
46 | CC1CCCCN1S(=O)(=O)c1ccc(C(=O)Nc2nnc(-c3cccs3)o2)cc1 (stereo not given) | 24.1% (inactive) | 
47 | C#CCN1C(=O)C(O)(CC(=O)c2cc(OC)ccc2OC)c2ccccc21 (stereo not given) | 0.87% (inactive) | 
48 | CCCN1CCN(CCCNC(=O)CN2C(=O)COc3ccccc32)CC1 | -3.07% (inactive) | 

Row | SMILES | activity, negative = inhibition | Potency
49 | COc1ccc(CN2CCN(Cc3ccc(OC)c(OC)c3OC)CC2)cc1 |  | 14.1 µM (active)
50 | CN(C)C(=O)CSc1n[nH]c(-c2ccco2)n1 |  | 15.8 µM (active)
51 | COc1cccc(OC)c1C(=O)Nc1ccc2c(c1)n(C)c(=O)n2C | 6.4% (inactive) | 
52 | O=S(=O)(Nc1ccccc1Cl)c1cccc2nsnc12 | -29.6% (inactive) | 
53 | Cc1nc2ccc(NC(=S)N3CCC(C)CC3)cc2nc1C |  | 15.8 µM (active)
54 | CCS(=O)(=O)c1cc([N+](=O)[O-])c(Sc2ccccc2N)s1 |  | 15.8 µM (active)
55 | COc1ccc2oc(=O)c(C(=O)NCc3ccccn3)cc2c1 | -15.7% (inactive) | 
56 | C=CCn1c(SCc2ccccc2)nc2c1c(=O)[nH]c(=O)n2C | 6.61% (inactive) | 
57 | Cc1ccccc1Nc1nnc(C)c(=O)[nH]1 | -0.51% (inactive) | 
58 | O=C(C[n+]1cc(Br)cc2ccccc21)c1ccc(F)cc1 | 2.91% (inactive) | 
59 | Cc1ccc(C(=O)N2CC(=O)Nc3ccc(F)cc3C2c2ccc(F)cc2)cc1 (stereo not given) | 3.84% (inactive) | 
60 | O=S(=O)(c1ccc(Br)c2ccccc12)N1CCOCC1 | 1.75% (inactive) | 
61 | COc1ccc(Cl)cc1NC(=O)c1cccc(N2C(=O)C3CC=CCC3C2=O)c1 (stereo not given) | 2.26% (inactive) | 
62 | O=CN1CCN(C(=O)c2ccc(Br)o2)CC1 | 3.01% (inactive) | 
63 | CN1CCN(Cc2ccc(OC(F)(F)F)cc2)CC1 | -8.47% (inactive) | 
64 | Cc1ccnc(NS(=O)(=O)c2ccc(NC(=O)c3ccc(S(=O)(=O)N4CCOCC4)cc3)cc2)n1 | -8.56% (inactive) | 
65 | CNC(=S)NNC(=O)c1cccn(Cc2ccccc2)c1=O | 1.08% (inactive) | 
66 | COc1ccccc1C(C)NC(=O)Cc1ccsc1 (stereo not given) | -2.45% (inactive) | 
67 | CC(=O)Nc1cccc(Nc2nc(-c3cccs3)nc3ccccc23)c1 | 4.7% (inactive) | 
68 | CCOC(=O)c1cc(Sc2ccccc2N)cc(C(=O)OCC)n1 | 7.21% (inactive) | 
69 | O=C(CCC(=O)n1ncc2ccccc21)NCc1ccccc1Cl | 8.97% (inactive) | 
70 | Cc1cc(Cl)ccc1NC(=S)NCCCN1CCCC1=O | 3.39% (inactive) | 
